# Screening results from PubChem BioAssay.
# MCF10A rerep: DNA re-replication induction in MCF 10a cells | MCF 10A DNA re-replication, Hoechst nuclear intensity, 48 h | Potency, µM (highest dose often 46.1 µM), for inactives: at the top dose activity, positive = re-replication, most hits filed as activators | 350,000 tested, 2.9% active | AID 624296; further: % of control where 0% means no effect; nearly all actives have a fitted effect of over 50% in size
# KB-3-1 cytotox: KB-3-1 parental cell cytotoxicity; KB-3-1 viability, CellTiter-Glo ATP luminescence, 72 h; 400,000 tested, 1.4% active; Potency, µM (doses to about 46.1 µM), actives largely listed as cytotoxic; AID 1347075; further: on the % scale 0 is the no-effect control and ±100 the full control effect; nearly all actives have a fitted effect of over 60% in size
#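 Using CellTiter-Glo luminescence, growth of non-resistant KB-3-1 adenocarcinoma cells is assessed 72 h after pin-tool compound addition at 37 °C. Normalized responses across the concentration series yield fitted curves.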
# SW480 rereplic: induces DNA re-replication in SW480 colon adenocarcinoma cells; SW480 DNA re-replication, Hoechst DNA content imaging, 48 h; Potency, µM (highest dose often 46.1 µM), inactives show at the highest dose re-replication activation, usual class: activators; 340,000 tested, 1.8% active; AID 624297; further: % of control where 0% means no effect; nearly all actives have a fitted effect of over 55% in size
#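 First, 250 cells per well were seeded. Next, compound or vehicle (23 nL) was pinned in, plates sat 48 hr at 37 C. Finally Hoechst was added for 40 min before fluorescence scanning.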
# RGS4 inhibitor: blocks human RGS4-accelerated GTP hydrolysis. P49798. Transcreener GDP fluorescence polarization, RGS4-accelerated GTP hydrolysis. Potency, µM (top dose mostly 114 µM), inactives show at the highest dose activity change, negative = inhibition, most hits filed as inhibitors. 390,000 tested, 0.039% active; further: on the % scale 0 is the no-effect control and ±100 the full control effect; nearly all actives have a fitted effect of over 75% in size
# Target sequence (P49798 whole entry, looked up): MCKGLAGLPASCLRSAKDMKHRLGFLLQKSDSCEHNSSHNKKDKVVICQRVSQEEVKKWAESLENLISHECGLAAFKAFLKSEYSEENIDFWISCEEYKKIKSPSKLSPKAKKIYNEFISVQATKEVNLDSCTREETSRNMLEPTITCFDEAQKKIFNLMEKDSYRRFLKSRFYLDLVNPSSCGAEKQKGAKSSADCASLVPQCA
#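 MLSMR compounds (23 nl, pin-transferred) preincubated 10 min at room temperature with a 500nM (2x) first reagent, then RGS4 at 900nM (2x) plus Transcreener GDP mix added; fluorescence polarization (620/688 nm) read before and after 90 min at 30 °C.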
# PTAP TSG101 blk: blocks PTAP/TSG101 interaction to inhibit HIV-1 budding | Q99816 | Fluorescence polarization, FITC-PTAP peptide / Tsg101 binding | Potency, µM (doses to about 115 µM), for the others: at the highest dose activity change, negative = inhibition, hits mostly inhibitors | 340,000 tested, under 10 active | AID 493005; active means well fitted inhibition curve with a large enough effect in the main read-out, with a control signal flat, not every such curve was filed as active; inconclusive means small, poorly fitted or top-dose-only effect, or effect the other way, or a change in a side signal; inactive means no such curve, though single readings can be large or run the other way; further: % of control where 0% means no effect
# Target sequence (Q99816 whole entry, looked up): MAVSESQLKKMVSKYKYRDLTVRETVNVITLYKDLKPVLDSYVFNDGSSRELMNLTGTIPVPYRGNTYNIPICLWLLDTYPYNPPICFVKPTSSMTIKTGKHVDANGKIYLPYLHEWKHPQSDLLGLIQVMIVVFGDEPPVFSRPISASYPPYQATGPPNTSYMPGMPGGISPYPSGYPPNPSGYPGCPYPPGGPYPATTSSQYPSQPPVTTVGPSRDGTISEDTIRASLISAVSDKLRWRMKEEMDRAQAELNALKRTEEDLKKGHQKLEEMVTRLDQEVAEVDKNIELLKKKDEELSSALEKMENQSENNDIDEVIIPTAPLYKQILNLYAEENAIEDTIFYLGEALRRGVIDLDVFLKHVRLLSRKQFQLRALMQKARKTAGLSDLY
#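 Fluorescence polarization binding of Tsg101 binding domain (10 uM final) to FITC-labeled PTAP peptide (50 nM final) in HEPES pH 7.5 buffer with NaCl, Tween 20, EDTA, TCEP. Compounds added before peptide; binding 20 min at RT.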
# KB-V1 cytotox: KB-V1 MDR subline cytotoxicity | KB-V1 MDR cells viability, CellTiter-Glo, 72 h | Potency, µM (doses to about 46.1 µM), most hits filed as cytotoxic | 400,000 tested, 3.4% active; further: on the % scale 0 is the no-effect control and ±100 the full control effect; nearly all actives have a fitted effect of over 60% in size
#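 KB-V1 cells (P-gp-expressing MDR subline of KB-3-1) in phenol-red-free DMEM with 10% FBS were exposed to library compounds over a concentration series for 72 h at 37 degrees C. Viability read by CellTiter-Glo luminescence; concentration-effect curves fitted after normalization.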
# Active calls of the source: *; i = inactive; ? = inconclusive; / = no result shown; ! = a repeat was not active; [ ] = another dose, or the depositor's remark. In the library only some 6.6% were active in any assay of this set; here they are far more common. Unless noted, the call rests on the fitted dose curve; in most records, active means well fitted curve in the direction sought with a large enough effect; inconclusive means small, poorly fitted or top-dose-only effect, or another doubt; inactive means no such curve, though single readings can be large; an effect the other way counts as inactive or inconclusive. Potency means the concentration at half of the fitted maximal effect.
SMILES,MCF10A rerep,KB-3-1 cytotox,SW480 rereplic,RGS4 inhibitor,PTAP TSG101 blk,KB-V1 cytotox
CCOc1ccc(C(=O)OCc2cc(=O)n3nc(C4CCCCC4)sc3n2)cc1,/,i,/,15%,/,i
CCC(=O)N1CCc2cc(Br)cc(S(=O)(=O)N3CCC(C(=O)Nc4ccccc4F)CC3)c21,/,i,/,-12%,/,i
COc1ccc(-c2c(S(=O)(=O)c3ccccc3)cnn2-c2ccccc2)cc1,-184%[0.0737 µM],?,2%,-16%,-11%,23µM*
Cc1cc2ccccc2n1-c1ccc(C(=O)N2CCC(C(=O)NCc3ccc(Cl)cc3)CC2)s1,/,/,/,-34%,/,/
Cc1ccccc1NC(=O)COC(=O)c1ccccc1OCC(=O)Nc1ccc(Br)cc1,/,i,/,/,/,i
N=c1c2c(n(Cc3ccc(Cl)c(Cl)c3)c3c1CCC3)CCCC2,?,i,2%,10%,-6%,i
Cc1ccc(NC(=O)C2CCN(S(=O)(=O)c3ccc4c(c3)CCCN4C(=O)C3CCC3)CC2)cc1,/,i,/,-11%,/,i
O=C(NCCN1CCOCC1)c1ccc2c(c1)N(Cc1ccccc1F)C(=O)CS2,5%,i,0%,-33%,-5%,i
O=C(O)c1cc(N/N=C/c2ccncc2)ccc1Cl,-13%,i,30%,8%,-1%,i
O=C(NC(=S)Nc1cccc(Cl)c1N1CCCCC1)c1ccc2c(c1)OCCO2,4.6µM*,i,?,-10%,1%,15µM*
Cc1cc(O)cc2c1C1CCC3(C)C(O)CCC3C1C=C2 (configuration not stated),?,?,?,11%,-4%,?
O=C(Nc1cccc2cccnc12)c1ccc2c(c1)OCCO2,?,i,0%,-5%,-9%,13µM*
CN1C(=S)SC(C)(C)C1N(O)C(=O)Nc1ccc(Cl)cc1 (configuration not stated),-4%,i,-6%,-10%,-5%,i
COc1ccc(-c2cc(=O)c3cc(OC)ccc3o2)cc1,-9%,i,-10%,-1%,2%,i
O=C(N/N=C/c1ccc([N+](=O)[O-])s1)c1ccccc1Br,3%,i,10µM*,-8%,-1%,?
O=[N+]([O-])c1nn(-c2ccc3c(c2)OCCO3)n(O)c1=NC1CCCC1,17%,i,5%,-25%,0%,i
O=C(NCc1ccccc1Cl)c1cc2c(s1)-c1ccc(Cl)cc1SC2,/,i,/,-13%,/,i
CCOc1ccc(S(=O)(=O)N(C(=O)c2ccncc2)c2ccc3oc(C)c(C(=O)OC)c3c2)cc1,/,/,/,-15%,/,/
Cc1ccc(N2CCN(C(=O)c3c(C)oc4nc(C)nc(N5CCCC5)c34)CC2)c(C)c1,/,/,/,-4%,/,/
CC(=O)N1CCN(C(=O)CCc2nc3ccccc3c(=O)[nH]2)CC1,-3%,i,-14%,-6%,-6%,i
Cc1c(C(=O)NCc2cccc(Cl)c2)sc(=O)n1Cc1ccc(C(=O)N(C)C)cc1,/,?,/,/,/,21µM*
Fc1cc2nc(-c3ccncc3)[nH]c2cc1F,-3%,i,-9%,-4%,-4%,i
CC(C)(C)NCC(O)CON=C1c2ccccc2-c2ccccc21 (configuration not stated),?,?,?,-2%,0%,?
Cc1cc(N2CCOCC2)n2nc(-c3cccc(F)c3)cc2n1,?,i,4%,-3%,-7%,?
COc1ccc(NC(=S)NC2CCCCCC2)c(OC)c1,10%,?,0%,-6%,0%,18µM*
SMILES,MCF10A rerep,KB-3-1 cytotox,SW480 rereplic,RGS4 inhibitor,PTAP TSG101 blk,KB-V1 cytotox
O=S(Cc1ccccc1)CC(O)(c1ccc(Cl)cc1)c1ccc(Cl)cc1 (configuration not stated),?,?,?,9%,-3%,21µM*
CC(C)Cc1nc2sc3c(SCC(N)=O)ncnc3c2c2c1CCC2,-2%,i,-9%,14%,-6%,i
O=C(CSc1nc2c(c(=O)[nH]1)CCCC2)Nc1ccc(Br)cc1,/,i,/,8%,/,i
Cc1cccc(NC(=O)c2sc(Cl)nc2-c2ccccc2)c1,26%,?,-3%,34%,-9%,i
COC(=O)c1ccccc1NC(=O)Cn1ncc2c(C)n(Cc3ccc(F)cc3)c(C)c2c1=O,/,i,/,2%,/,i
COc1cc(NC(=O)C2Cc3ccccc3N2C(=O)c2ccccc2)cc(OC)c1 (configuration not stated),/,i,/,9%,/,i
COc1ccc(C(=O)N2CCN(c3cccc(Cl)c3)CC2)c(OC)c1,18µM*,15µM*,?,-8%,-4%,?
Cc1ccc(NC(=O)c2ccc(OC(=S)N3CCOCC3)cc2)cc1,2%,i,-1%,-3%,-1%,6.5µM*
CC(C)C[C@H]1CN([C@@H](CC(C)C)CN2CCCC2CN2C(=S)NC[C@@H]2Cc2ccc(O)cc2)C(=S)N1CC1CCCCC1 (some centres not stated),?,?,4%,6%,-10%,21µM*
CCc1nnc(NC(=O)c2ccc(S(=O)(=O)N3CCc4ccccc4C3)cc2)s1,1%,i,0%,?,-1%,i
Cc1cccc(N2C(=O)C=CC2=O)c1,21µM*,i,?,?,0%,i
Cc1nn(C)c2c1c(C(F)(F)F)cc(=O)n2C(C)C(=O)NCCc1ccc(Cl)cc1 (configuration not stated),/,i,/,-3%,/,i
Cc1cc([N+](=O)[O-])ccc1NC(=O)Nc1ccc(F)cc1F,?,?,10%,-20%,3%,15µM*
CCC1CCCCN1C(=O)c1cc(COc2ccc(-n3cncn3)cc2)on1 (configuration not stated),-5%,18µM*,-15%,-1%,-5%,13µM*
O=C(CSc1ncnc2sc3c(c12)CCCCC3)NCc1ccco1,4µM*,7.3µM*!,?,-22%,-2%,?
CC(C)N(C)NC(=S)Nc1ccccc1,0%,i,-1%,-11%,-3%,i
Cc1cccc(NC(=O)/C(C#N)=C/c2cccc([N+](=O)[O-])c2)n1,21µM*,i,?,-7%,-4%,i
COc1ccc(-c2cnc3c(NC=O)cc(-c4ccc(S(C)(=O)=O)cc4)cn23)cc1OC,/,?,/,/,/,i
O=C(Nc1nc(-c2ccccc2)cs1)c1ccccc1NS(=O)(=O)c1ccc(F)cc1,16µM*,6.5µM*,-1%,-8%,-5%,16µM*
O=C(C1CCN(Cc2ccccc2O)CC1)N1CCN(Cc2ccc3c(c2)OCO3)CC1,7%,/,-5%,21%,-5%,/
